Screens (PubChem)
Anthrax LF inh2 = Bacillus anthracis LF protease inhibitors, primary screen, biochemical, multiplex microsphere, MLPCN library; Lethal factor (Bacillus anthracis), P15917; multiplex microsphere protease cleavage assay; inhibition, % at 10 µM; hit rate 0.12% among 360,000; AID 588501, 2011
BJeLR viability = MLPCN primary cell-based screen for lethality selective to Ras in HRASV12 cells | AID 1554, 2009 | BJeLR (HRASV12) viability, CellTiter-Glo ATP luminescence, 48 h | inhibition, % (concentration not given with the values) | hit rate 0.17% among 300,000; in the data active = inhibition above about 50%; inconclusive = no clear call, values can overlap the other calls
SARS 3CLpro inh = SARS-CoV 3CLpro protease inhibitors, primary screen, biochemical, quenched FRET | inhibition, % at 6 µM | recombinant SARS-CoV 3CLpro, quenched FRET peptide cleavage | AID 1706, 2009 | hit rate 0.14% among 290,000 | Replicase polyprotein 1ab (Severe acute respiratory syndrome coronavirus), P0C6X7; in the data active = inhibition above about 12%
BoNT A protease = BoNT/A light chain protease inhibitors, primary screen, biochemical, flow cytometry, MLPCN library; Botulinum neurotoxin type A light chain protease (Clostridium botulinum A str. ATCC 3502); multiplex microsphere protease substrate cleavage; inhibition, % at 10 µM; hit rate 0.17% among 360,000; AID 588499, 2011
Bead autofluor = counter-screen for toxin protease inhibitors: compound fluorescence | AID 624483 | hit rate 3.1% among 360,000 | fluorescence intensity (no concentration beside the values) | compound autofluorescence counterscreen, microsphere flow cytometry; active compounds read high; in the data active = fluorescence intensity above about 16000; inconclusive = no clear call, values can overlap the other calls
BoNT-F LC inh = BoNT/F light chain protease inhibitors, primary screen, biochemical, flow cytometry, MLPCN library; Multiplex microsphere protease cleavage assay; inhibition, % at 10 µM; hit rate 0.22% among 360,000; in the data active = inhibition above about 35%, passing the limit was not always enough; inconclusive = no clear call, values can overlap the other calls
Of the large screens only hits and unclear results are named; the others gave an inactive call. Only some compounds are listed: those with a hit (about 3.6% of all), similar ones and a draw of the others. Cut-off read from the data, not from the text of the source, unless noted: active = inhibition above about 30%; inconclusive = no clear call, values can overlap the other calls; inactive = below that.

O=C(NCCc1ccccc1)C(c1cccs1)N(C(=O)c1csnn1)C1CC1 (stereo unspecified)	BoNT A protease inconclusive, Bead autofluor 20245
COc1ccc(Cl)c(-c2cc(C(=O)Nc3ccc(F)cc3)[nH]n2)c1	none (no result: BJeLR viability, SARS 3CLpro inh)
Cc1cc2n(c(=O)c1C#N)CCCN2c1ccccc1	Bead autofluor 16496
Cc1cc2n(n1)C(c1sccc1C)Nc1ccccc1-2 (stereo unspecified)	Anthrax LF inh2 inconclusive, BoNT A protease inconclusive, Bead autofluor inconclusive, BoNT-F LC inh inconclusive (no result: BJeLR viability)
Cc1c(NC(=O)c2ccccc2N)cccc1C(=O)O	Bead autofluor 20340
CC(C)(C)C1CCc2onc(C(=O)NCc3ccc(F)cc3)c2C1 (stereo unspecified)	Bead autofluor 22455 (no result: BJeLR viability)
Oc1ccc(/C=C/c2nc(-c3ccccc3O)n(-c3ccccc3)n2)cc1	Bead autofluor 24194
CN1CCN2c3ccccc3CC(C#N)(C#N)C2C1 (stereo unspecified)	none (no result: BJeLR viability, SARS 3CLpro inh)
CCN(CC)S(=O)(=O)c1ccc(Cl)c(NC(=O)c2cc(Cl)cc(Cl)c2)c1	none
COc1ccc(NC(=O)C2CCCN(c3c4c(nc5ncnn35)CCC4)C2)cc1 (stereo unspecified)	Bead autofluor 23021
Cc1cccc(NC(=O)CNC(=O)c2ccc3nc[nH]c3c2)c1C	none (no result: SARS 3CLpro inh)
CC(=O)Oc1ccc2cc(-c3nc4ccccc4n3C)c(=O)oc2c1	none
O=C(Nc1c(Cl)cc(Cl)cc1-c1nc2ccccc2s1)c1ccc(Br)o1	BoNT A protease inconclusive, Bead autofluor 17431
COc1cccc(NC(=O)COc2coc(CN3CCc4ccccc4C3)cc2=O)c1	Bead autofluor inconclusive (no result: SARS 3CLpro inh)
Cc1cccc(C(=O)N[C@H](C(=O)NCCc2ccc(S(N)(=O)=O)cc2)C(C)C)c1	none
CCN(CC)S(=O)(=O)c1ccc(F)c(C(=O)NCCC(C)C)c1	BoNT A protease inconclusive, Bead autofluor 17171
CCc1cc(C(=O)Nc2ccccc2)cs1	Bead autofluor 16734
Cc1ccc(C2C(C#N)=C(N)SC(N)=C2C#N)cc1	none (no result: BJeLR viability)
O=C(CSc1nnc(-c2cnccn2)n1Cc1ccco1)c1ccccc1	Bead autofluor 17135
O=C(Nc1ccc(F)cc1)N1CCOCC1	BoNT A protease inconclusive, Bead autofluor 19165
Cc1ccc(NC(=S)N2CCN(c3ccccc3F)CC2)c(C)c1	BoNT-F LC inh inconclusive
Cc1ccc(C)c(NS(=O)(=O)c2ccc(-c3cnc(C4CC4)o3)cc2)c1	BJeLR viability 52 (no result: Anthrax LF inh2, BoNT A protease, Bead autofluor, BoNT-F LC inh)
CCS(=O)(=O)N1Cc2ccccc2CC1C(=O)Nc1ccc(C)cc1 (stereo unspecified)	Bead autofluor 22120
COc1ccc(C(=O)Nc2ccc(Cl)cc2F)cc1S(=O)(=O)N1CCCC1	none (no result: BJeLR viability, SARS 3CLpro inh)
Cc1ccccc1-n1nnnc1SCC(=O)NCC1CCCO1 (stereo unspecified)	none
Cc1cc(Cl)ccc1NS(=O)(=O)c1c(C)[nH]c(=O)[nH]c1=O	none
COc1ccc(C(=O)n2nc(C)cc2C)cc1OC	none
Cc1ccc(OCc2nnc(SCC(=O)Nc3ccc4c(c3)OCO4)n2C)cc1	Bead autofluor 26293
O=C(/C=C/c1cc(Br)ccc1F)Nc1cccnc1	none
Nc1nc(-c2cccnc2)nn1C(=O)COc1ccccc1	Bead autofluor 24503
Oc1c(C=C2N=c3ccccc3=N2)sc(=S)n1-c1ccc2ccccc2c1	none
Cc1cccc(Cc2c(C)nc3c(C(=O)NCc4ccco4)cnn3c2C)c1	Bead autofluor 23199
O=C(Nc1cccc(C(F)(F)F)c1)C1CCCN1S(=O)(=O)c1cccc2cccnc12 (stereo unspecified)	BoNT A protease inconclusive, Bead autofluor 20787
CSc1nsc(SCC(=O)Nc2c(C)n(C)n(-c3ccccc3)c2=O)n1	Bead autofluor 20801
Cc1ccc(S(=O)(=O)CNC(=S)c2ccc3ccccc3c2)cc1	BoNT A protease inconclusive, Bead autofluor 22964
CCc1nc(Nc2ccc3c(c2)OCCO3)c2oc3ccccc3c2n1	Bead autofluor 17390
CCC(=O)Nc1ccc(C(=O)Nc2cccnc2)cc1	none
O=C1SC(SCc2ccccc2)=N/C1=C\c1ccc(C(=O)O)cc1	none
CCC(=O)NC(=S)NNC(=O)c1ccc([N+](=O)[O-])cc1	Bead autofluor 20381
Cc1ccc(-c2nc3n(n2)Cc2ccccc2-3)cc1	none
N/C(=N\OC(=O)c1ccc(Cl)cc1)c1ccccn1	BoNT A protease inconclusive, Bead autofluor 21717
Fc1cccc(Cc2c(-c3ccco3)nc3c(Cl)cc(C(F)(F)F)cn23)c1	none (no result: BJeLR viability, SARS 3CLpro inh)
COc1ccc(C(=O)OCC(=O)c2cc(OC)ccc2OC)c(OC)c1	none
O=Cc1cccn1Cc1ccc(Cl)cc1Cl	Bead autofluor 23592
O=C(Nc1ccc(NC(=O)c2sc3ccccc3c2Cl)cc1Cl)c1ccco1	Bead autofluor 19130
O=C1CCCN1CC(O)CS(=O)(=O)c1ccc(Cl)cc1 (stereo unspecified)	Bead autofluor 22765
CCOC(=O)CCC(=O)NCc1ccc2[nH]c(C)cc2c1	none
COc1ccc(NC(=O)c2oc3ccccc3c2NC(=O)C(C)(C)C)cc1	none
CN(C)S(=O)(=O)c1ccc2c(c1)nc(CCC(=O)NCC1CCCCC1)n2C	none
O=C(NCc1cccnc1)C1c2ccccc2C(=O)N1C1CCCC1 (stereo unspecified)	none
Cc1ccc(NCCC(=O)c2ccc(Cl)cc2)cc1C	Bead autofluor 24235
CCn1c(SCC(=O)Nc2cc(C)on2)nnc1-c1cccnc1	Bead autofluor 20847
O=C(CCS(=O)(=O)Cc1ccccc1F)N1CCc2ccccc2C1	none (no result: Anthrax LF inh2, BoNT A protease, Bead autofluor, BoNT-F LC inh)
CCn1c(C)nc2cc(-c3nc4n(n3)Cc3ccccc3-4)ccc21	BJeLR viability 63
COC(=O)C1=CN(c2cccc(C)c2)C=C(C(=O)OC)C1c1cc(OC)c(O)c([N+](=O)[O-])c1	Bead autofluor 22321
COc1cc(C2NC(=S)NC(c3ccccc3)=C2C(C)=O)cc(Cl)c1OCC(=O)O (stereo unspecified)	Bead autofluor 23312
O=C(CC1COc2ccccc2O1)NC1CCCCC1 (stereo unspecified)	none
Cn1c(CN2CCCCC2)nc2cc(NC(=O)c3ccc(Cl)cc3)ccc21	Bead autofluor 20694
COC(=O)c1ccccc1CON1C(=O)C(C)(C)N(OCc2ccccc2C(=O)OC)C(=O)C1(C)C	Bead autofluor 16139
COCCCN1C(=O)C(CC(=O)NC2CC2)CC(C(=O)N2CCOCC2)=C1C (stereo unspecified)	none (no result: BJeLR viability, SARS 3CLpro inh)
COC(=O)c1ccccc1NC(=O)CSc1nnc(-c2cccnc2)n1C	BoNT-F LC inh inconclusive
CCCNC(=O)c1cc(S(=O)(=O)N2CCc3ccccc32)ccc1F	Bead autofluor 16850
COC(=O)CSc1nc(C)cc(Oc2ccccc2)n1	none
COCc1cc(CN2CCCC(C(=O)Nc3cccc(-n4cnnn4)c3)C2)ccc1OC (stereo unspecified)	none
